Source: PubChem
The list is not random: actives were taken first. Their share in the collection is about 6.7%.
C diff HTS – C. difficile growth inhibition | growth activity, negative = inhibition, % at 16 µg/mL (by protocol) | 86,000 tested, 0.25% active | Clostridium difficile clinical isolate growth, OD600, 24 h; stronger effect = lower value;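 active means mean growth activity at or below -80% and every replicate also at or below -80%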;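 further: 0% = DMSO wells and -100% = levofloxacin 16 µg/mL wells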
Pf Dd2 growth – P. falciparum Dd2 growth inhibition. SYBR Green, 72 h; stronger effect = lower value. 94,000 tested, 2.3% active. activity change, % at 10 µM; in the data active means activity change below about -80%
T cruzi growth-1 – inhibitors of T. cruzi proliferation; T. cruzi beta-gal in NIH3T3, GalScreen luminescence, 90 h; inhibition, % at 8.34 µM; 77,000 tested, 5.9% active; AID 624255;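 active means mean inhibition above about 93%, with at least 55% of replicates each passing it, limit read from the data, passing the limit was not always enough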
T cruzi growth-2 – blocks T. cruzi growth in NIH3T3 host cells | shares compounds with T cruzi growth-1 | inhibition, % at 8.35 µM | T. cruzi beta-gal in NIH3T3, GalScreen luminescence, 90 h | 5,600 tested, 72% active;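 active means mean replicate inhibition above about 95% and at least 55% of replicates individually reaching it, limit read from the data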
T cruzi growth-3 – Trypanosoma cruzi proliferation inhibition; T. cruzi beta-gal in NIH3T3, GalScreen luminescence, 90 h; shares compounds with T cruzi growth-1; 5,600 tested, 21% active; inhibition, % at 2.09 µM;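 active means mean inhibition above about 95%, with at least 55% of replicates also reaching it, limit read from the data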;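 further: plate controls were neutral control median for no effect and positive control median for full effect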
3T3 cytotox – cytotoxicity in mouse NIH/3T3 fibroblasts; NIH/3T3 viability, CellTiter-Glo ATP luminescence, 90 h; AID 651742; cytotoxicity (signal decrease), % at 8.35 µM; 5,600 tested, 14% active; shares compounds with T cruzi growth-1;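 active means mean signal decrease across replicates above about 35% based on untreated-well scatter, with enough replicates individually passing, limit read from the data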;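 further: 0% = median of neutral control wells and 100% = median of positive control wells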
NIH3T3 tox 2 – NIH/3T3 (mouse) viability loss | shares compounds with T cruzi growth-1 | NIH/3T3 viability, CellTiter-Glo ATP luminescence, 90 h | inhibition, % at 24.9 µM | 5,600 tested, 56% active | AID 651744;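 active means mean loss of cell viability signal at or above a set limit, and enough replicates individually reaching it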;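 further: 0% = median of neutral control wells and 100% = median of positive control wells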
* marks the source's active call; other numbers are inactive results; ? = inconclusive; . = no result given.

SMILES | C diff HTS | Pf Dd2 growth | T cruzi growth-1 | T cruzi growth-2 | T cruzi growth-3 | 3T3 cytotox | NIH3T3 tox 2
COCC(=O)Nc1ccc2c(c1)[C@H]1C[C@H](CC(=O)N3CCCCC3)O[C@@H](CO)[C@H]1O2 | -0.1 | 6.2 | 10.7 | . | . | . | .
C[C@@H]1CN([C@H](C)CO)C(=O)c2c(c3ccccc3n2C)-c2ccccc2CO[C@@H]1CN(C)S(=O)(=O)c1ccccc1F | 1.2 | -70.6 | 86.8 | . | . | . | .
C[C@H]1CN([C@@H](C)CO)C(=O)Cc2cc(NS(=O)(=O)c3cccs3)ccc2O[C@@H]1CN(C)S(=O)(=O)c1cccs1 | . | -6.5 | 30.9 | . | . | . | .
CN1c2ccc(-c3ccccc3F)cc2[C@@H]2[C@@H](CCN2C(=O)Nc2ccc(F)cc2)[C@@H]1CO | -10.2 | 0.8 | 107.0* | 103.6* | 101.4* | 13.8 | 43.4*
Cc1ccc(S(=O)(=O)N(C)C[C@@H]2OCCCC[C@H](C)Oc3ccc(NS(=O)(=O)c4ccc(F)cc4)cc3C(=O)N([C@@H](C)CO)C[C@@H]2C)cc1 | 3.1 | -46.6 | 113.1 | . | . | . | .
C[C@@H]1CN([C@@H](C)CO)S(=O)(=O)c2ccc(C#C[C@@H](C)O)cc2O[C@H]1CN(C)Cc1ccncc1 | 2.1 | -46.9 | 102.3* | 100.9* | 66.4 | 29.0 | 27.1*
Cc1ccc(S(=O)(=O)Nc2ccc3c(c2)C(=O)N([C@H](C)CO)C[C@H](C)[C@@H](CN(C)C(=O)Nc2ccc(C(F)(F)F)cc2)OCCCC[C@@H](C)O3)cc1 | -7.3 | -54.2 | 100.5* | 104.8* | 72.4 | 1.3 | 16.5
O=C(C[C@H]1CC[C@H]2[C@@H](COC[C@H](O)CN2Cc2nccs2)O1)NCc1ccc(F)cc1 | 6.4 | 7.7 | -27.2 | . | . | . | .
N#C[C@@H]1[C@@H](c2ccc(C#Cc3cccc(F)c3)cc2)[C@H](CO)N1C(=O)C1CC1 | 3.1 | -33.5 | 93.0 | . | . | . | .
COc1ccc(NC(=O)Nc2ccc3c(c2)CC(=O)N([C@@H](C)CO)C[C@@H](C)[C@@H](CN(C)CC2CCCCC2)O3)cc1 | -11.3 | -28.5 | 50.3 | . | . | . | .
CC=Cc1ccc2n(c1=O)C[C@H]1[C@H](CO)[C@@H](C(=O)NCc3ccccc3)[C@@H]2N1C (mixture of isomers) | -2.8 | 7.8 | 96.3* | 43.4 | 19.4 | 8.8 | 5.0
COCC(=O)N1CC(=O)N2[C@@H](CO)[C@H](c3ccc(C#CC4CCCC4)cc3)[C@@H]2C1 | -9.4 | -3.2 | . | . | . | . | .
CCCNC(=O)N1C[C@H](O)COC[C@@H]2O[C@H](CC(=O)NCc3ccc(Cl)c(Cl)c3)CC[C@H]21 | -3.5 | 20.1 | 1.1 | . | . | . | .
C[C@H](CO)N1C[C@H](C)[C@@H](CN(C)Cc2ccc(Cl)c(Cl)c2)Oc2ccc(NC(=O)Cc3cn(C)c4ccccc34)cc2C1=O | 29.0 | -2.6 | 80.0 | . | . | . | .
COc1ccc(S(=O)(=O)N2C[C@@H](O)COC[C@H]3O[C@H](CC(=O)NCCCN4CCOCC4)CC[C@@H]32)cc1 | . | 2.8 | -8.6 | . | . | . | .
C[C@@H]1CN([C@@H](C)CO)C(=O)Cc2cc(NC(=O)Nc3cccc4ccccc34)ccc2O[C@@H]1CN(C)Cc1ccc(-c2ccccc2)cc1 | 9.6 | 11.8 | 103.5* | 108.3* | 75.3 | 23.0 | ?
C[C@H]1CN([C@@H](C)CO)C(=O)c2cc(C3=CCCC3)cnc2O[C@H]1CN(C)C(=O)C1CCC1 | 0.5 | 19.7 | 19.2 | . | . | . | .
C[C@@H]1CN([C@H](C)CO)C(=O)Cc2cc(NC(=O)Nc3cccc4ccccc34)ccc2O[C@H]1CN(C)Cc1ccccc1 | 1.3 | -6.0 | 49.3 | . | . | . | .
COc1ccc2c3c([nH]c2c1)[C@H](CO)N(C(=O)C1CCC1)CC31CN(S(C)(=O)=O)C1 | 0.4 | -24.7 | . | . | . | . | .
O=S(=O)(c1ccccc1)N1C[C@H]2[C@@H](c3ccccc31)[C@@H](CO)N2Cc1ccc2c(c1)OCO2 | -5.4 | -46.5 | 101.3* | 101.1* | 44.3 | 18.1 | 16.0
COc1ccc(CN(C)C[C@H]2OCCCC[C@@H](C)Oc3ccc(NC(=O)Nc4ccc5c(c4)OCO5)cc3C(=O)N([C@@H](C)CO)C[C@@H]2C)cc1 | . | -56.9 | 93.7 | . | . | . | .
CN(C)CC#Cc1ccc([C@@H]2[C@@H](CO)N3CCCCN(C(=O)CN(C)C)C[C@@H]23)cc1 | 0.3 | -4.5 | 19.3 | . | . | . | .
C[C@H](CO)N1C[C@H](C)[C@H](CN(C)C(=O)Nc2cccc3ccccc23)Oc2c(NC(=O)c3nc4ccccc4s3)cccc2C1=O | . | -30.6 | 81.8 | . | . | . | .
C[C@@H]1CN([C@@H](C)CO)C(=O)c2cc(NS(C)(=O)=O)ccc2O[C@@H](C)CCCCO[C@H]1CN(C)C(=O)c1ccccc1 | -0.3 | 9.6 | 11.8 | . | . | . | .
